Active and inactive are the calls of the source. Unless noted, the rule behind the calls is not given here.

Consider eleven molecules from PubChem BioAssay.

Test [1] deals with Wnt5a (protein binding on small-molecule microarray). The test is described as follows: Wnt5a binders on small-molecule microarray, primary screen, biophysical, 635/667 nm fluorescence (AID 1142).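 Note: fluorescence read at 667 nm with signal to noise per printed feature.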 Particulars: 635 nm fluorescence, higher = more signal.
Test [2] can be described thus: cell viability in Huh7 cells, primary screen, cytotoxicity control for HCV replication inhibitor project, CellTiter-Glo luminescence, basal, 48 h (AID 1143).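 Note: Huh7 hepatoma cells carrying a hepatitis C replication reporter with no stimulus; test concentration not given here.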 The following applies: Huh7 HCV replicon, higher = more signal, called active from +8 up or from −8 down.
Test [3] can be described thus: P. aeruginosa biofilm formation inhibitors, primary screen, PAO1 strain, BacTiter-Glo luminescence, LB-PBS (AID 1144). Particulars: 12 h, higher = more signal.
Test [4] in a line: CREB reporter modulators without forskolin, primary screen, cell-based, PC12, CRE-LacZ reporter, unstimulated (AID 1145). Particulars: no forskolin, luminescence, 4.5 h, higher = more signal, called active from +8 up or from −8 down.
Test [5] is described as follows: CREB reporter modulators under forskolin, primary screen, cell-based, PC12, CRE-LacZ reporter, forskolin-stimulated (AID 1146).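 Note: PC12 cells with 6xCRE LacZ reporter stimulated by forskolin 10 µM; beta-galactosidase reporter signal reflecting CREB driven transcription.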 Particulars: luminescence, 4.5 h, higher = more signal, called active from +8 up or from −8 down.
Test [6] has as its target Streptavidin (Streptomyces avidinii) (UniProt P22629). The test is described as follows: streptavidin binders on small-molecule microarray, primary screen, artefact control for SMM compound annotation, biophysical, 635/667 nm fluorescence (AID 1147).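 Note: signal reflects streptavidin binding to arrayed compounds as a control protein.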 Particulars: streptavidin binding, higher = more signal.
Test [7] is described as follows: small-molecule binders of probe aInhba, primary screen, biochemical, small-molecule microarray, 635/667 nm fluorescence (AID 1148).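 Note: score merges 667nm spot fluorescence with signal-to-noise for antibody binding to printed compounds.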 The following applies: higher = more signal.
Test [8] addresses Torsin-1A (Homo sapiens) (UniProt O14656). Description: torsin A binders from cell lysate, primary screen, small-molecule microarray, wild-type, 635/667 nm (AID 1149). The following applies: COS7 hTOR1A-WT lysate, 635 nm fluorescence, higher = more signal.
Test [9] has the same target. The test is described as follows: small-molecule binders of mutant TOR1A in lysate, primary screen, cell lysate, small-molecule microarray, COS7 lysate, 635/667 nm fluorescence (AID 1150).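 Note: score pools 667 nm emission and signal to noise measuring lysate protein binding.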 Particulars: COS7 hTOR1A mutant lysate, 635 nm fluorescence, higher = more signal.
Test [10] concerns Sonic hedgehog protein (Shh). The test is described as follows: small-molecule binders of Shh protein, primary screen, biochemical, small-molecule microarray, 635/667 nm fluorescence (AID 1151).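 Note: Shh protein binding to compounds spotted on small-molecule microarray slides; score combines spot fluorescence intensity with signal-to-noise across triplicate slides.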 The following applies: small-molecule microarray binding, 635 nm fluorescence; higher = more signal.

Chain of Streptavidin (Streptomyces avidinii) (P22629 whole entry, looked up): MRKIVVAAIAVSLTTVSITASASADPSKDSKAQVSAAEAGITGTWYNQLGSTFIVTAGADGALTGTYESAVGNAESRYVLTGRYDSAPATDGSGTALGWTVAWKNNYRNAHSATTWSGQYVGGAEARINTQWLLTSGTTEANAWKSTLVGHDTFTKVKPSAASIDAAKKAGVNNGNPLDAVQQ
Chain of Torsin-1A (Homo sapiens) (O14656 whole entry, looked up): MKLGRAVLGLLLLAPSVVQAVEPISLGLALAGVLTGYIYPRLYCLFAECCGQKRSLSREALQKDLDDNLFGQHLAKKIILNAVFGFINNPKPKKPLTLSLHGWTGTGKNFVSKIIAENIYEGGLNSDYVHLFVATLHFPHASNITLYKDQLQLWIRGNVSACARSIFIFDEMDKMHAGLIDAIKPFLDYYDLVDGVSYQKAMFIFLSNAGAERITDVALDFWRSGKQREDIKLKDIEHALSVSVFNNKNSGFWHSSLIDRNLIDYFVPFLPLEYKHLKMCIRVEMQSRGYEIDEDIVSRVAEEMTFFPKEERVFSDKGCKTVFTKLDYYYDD

With `CN(C)CCCNC(=O)[C@@]1(Cc2ccccc2I)c2ccccc2C(=O)N(C2CCCCC2)[C@H]1c1ccc(CO)cc1`, the composite z-score in [1] amounted to 0.418; in [6] it was 1.19; in test [7], 0.41; in the test with Torsin-1A (Homo sapiens) [8], 0.305; with Torsin-1A (Homo sapiens) [9] it was 0.794; in test [10] it was 0.618. The z-score in test [2] was -5.91 (inactive); in test [3] it was 1.69 (inactive); in test [4], 2.12 (inactive); in [5], 1.76 (inactive).
With `CCN(CC)c1ccc(N2CC=CC34O[C@@H]5C=CCCOC(=O)C5[C@H]3C(=O)N(C(C)CO)[C@@H]4C2=O)cc1` (stereo not given in full), the composite z-score in [1] was -0.188; in [6], -0.638; in test [7] it was 0.166; with Torsin-1A (Homo sapiens) [8] it was 0.0632; with Torsin-1A (Homo sapiens) [9], -0.194; in test [10], 1.53. The z-score in test [2] was 0.0396 (inactive); in test [3] it was 1.25 (inactive); in [4], 1.01 (inactive); in test [5] it was -0.0386 (inactive).
As to `COC(=O)[C@@]1(Cc2ccc(F)cc2)[C@H]2c3cc(C(=O)N4CCCC4)n(Cc4ccccn4)c3C[C@H]2CN1C(=O)c1ccccc1`, the composite z-score in test [1] was 0.739; in [6], 0.498; in test [7] it was 0.522; with Torsin-1A (Homo sapiens) [8], -0.578; with Torsin-1A (Homo sapiens) [9] it was 0.738; in test [10] it was -0.138. Besides, the z-score was -1.56 (inactive) in test [2], 0.261 (inactive) in test [3], 0.966 (inactive) in [4] and 1.35 (inactive) in test [5].
For `COc1ccc([Si](C)(C)[C@H]2[C@H](CC(=O)N3CCC[C@H]3CO)O[C@@]3(C(=O)N(Cc4ccc(N5CCCCC5=O)cc4)c4ccccc43)[C@@H]2C)cc1`, the composite z-score is 0.567 in [1]; -0.0147 in [6]; 0.426 in [7]; 0.13 with Torsin-1A (Homo sapiens) [8]; 0.608 with Torsin-1A (Homo sapiens) [9]; 2.17 in test [10]. Besides, the z-score was -3.13 (inactive) in [2], -0.53 (inactive) in test [3], -0.258 (inactive) in test [4] and 0.44 (inactive) in test [5].
Take `CCOC(=O)C1=CC[C@@H](c2ccc(OC)cc2)N(S(=O)(=O)c2ccc(C)cc2)[C@H]1c1ccc(C)cc1`: the composite z-score was 0.151 in test [1]; 0.778 in test [6]; 0.1 in [7]; -0.414 in the test with Torsin-1A (Homo sapiens) [8]; 0.308 with Torsin-1A (Homo sapiens) [9]; -0.625 in test [10]. Also, the z-score was -2.4 (inactive) in test [2], 0.12 (inactive) in [3], -0.415 (inactive) in [4] and -0.24 (inactive) in test [5].
With `COCCOC(=O)N1C(=O)[C@@]2(c3cc(C#CCC(C(=O)OC)C(=O)OC)ccc31)[C@H](C(=O)Nc1nc3ccccc3s1)[C@H]1C(=O)O[C@H](c3ccccc3)[C@H](c3ccccc3)N1[C@@H]2c1ccc(O)cc1`, the composite z-score in test [1] turned out to be 0.624; in test [6], 1.27; in test [7], 0.326; with Torsin-1A (Homo sapiens) [8] it was 0.391; with Torsin-1A (Homo sapiens) [9], 0.0756; in [10] it was 1.84. The z-score in test [2] is -0.869 (inactive); in test [3], 0.446 (inactive); in [4] it was -1.14 (inactive); in test [5], 0.316 (inactive).
For the molecule `CN(C)CCCNC(=O)[C@@H]1c2ccccc2C(=O)N(Cc2ccccc2C(F)(F)F)[C@H]1c1ccc(CO)cc1`, the composite z-score in [1] was 0.0246; in test [6], -0.734; in test [7] it was -0.16; in the test with Torsin-1A (Homo sapiens) [8], 0.0406; with Torsin-1A (Homo sapiens) [9], -0.0393; in [10] it was 0.547. Moreover, the z-score in test [2] is -0.574 (inactive); in test [3] it was 0.405 (inactive); in test [4], -0.206 (inactive); in [5], -0.951 (inactive).
With `O=C(NC1CC1)[C@@H]1c2ccccc2C(=O)N(CC23CC4CC(CC(C4)C2)C3)[C@H]1c1ccc(CO)cc1`, the composite z-score is 0.659 in test [1]; 0.189 in test [6]; 0.0697 in test [7]; 0.197 in the test with Torsin-1A (Homo sapiens) [8]; 0.833 in the test with Torsin-1A (Homo sapiens) [9]; 1.88 in [10]. Besides, the z-score is -1.29 (inactive) in [2], -0.88 (inactive) in test [3], 0.0026 (inactive) in test [4] and -0.049 (inactive) in test [5].
`COc1cc(CO)cc(I)c1O[C@H]1C=C(C(=O)NCCO)C[C@@H]2O[C@H]12`: the composite z-score in test [1] is 0.815; in test [6], 0.717; in test [7], -0.0589; in the test with Torsin-1A (Homo sapiens) [8], 1.58; with Torsin-1A (Homo sapiens) [9] it was 0.125; in [10], 1.59. In addition, the z-score in [2] was -4.18 (inactive); in test [3], -0.583 (inactive); in [4], 3.65 (inactive); in test [5] it was 3.07 (inactive).
On to `N#Cc1ccc(NN2C(C(O)C3CC=CCC3)C=CC3C(=O)N(c4ccccc4)C(=O)C32)cc1` (stereo not given), for which the composite z-score is 0.223 in test [1]; 0.126 in test [6]; -0.0131 in [7]; -0.694 in the test with Torsin-1A (Homo sapiens) [8]; 0.202 in the test with Torsin-1A (Homo sapiens) [9]; 2.08 in test [10]. In addition, the z-score in test [2] was 0.595 (inactive); in test [3] it was -1.34 (inactive); in [4] it was 0.629 (inactive); in [5] it was 0.516 (inactive).
For the molecule `COc1ccc([Si](C)(C)[C@@H]2[C@@H](CC(=O)N(CCO)Cc3ccccc3)O[C@]3(C(=O)N(Cc4ccc(I)cc4)c4ccccc43)[C@H]2C)cc1`, the composite z-score stood at 0.29 in [1]; 0.349 in [6]; 1.22 in test [7]; 0.402 with Torsin-1A (Homo sapiens) [8]; 0.603 with Torsin-1A (Homo sapiens) [9]; 2.01 in [10]. Further, the z-score in [2] is -4.48 (inactive); in test [3], -0.129 (inactive); in [4] it was -0.505 (inactive); in test [5] it was -0.905 (inactive).
